Here are results for 40 sequences from the supplement of paper PMC10338343.

± gives the standard deviation.
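Also: 1 nM active piRISC with 0.1 nM target library at 33 °C single turnover.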

The first experiment concerns MILI (PIWIL2) piRISC loaded with L1MC piRNA (26 nt). Description: pre-steady-state target cleavage rate (min^-1); guide: L1MC piRNA 5'p-UAACUAAAUACUAUGCAAGCUGUAGG; MIWI and MILI are mouse PIWI proteins and EfPiwi is from a freshwater sponge; tags in brackets are library labels; higher = faster piRNA-guided slicing of the target. Conditions: auxiliary factor: 500 nM mouse GTSF1. A digest of the protocol: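 Reactions were run for 0–8 or 0–960 min at 33 °C in HEPES–potassium acetate buffer, combining 1 nM active affinity-purified piRISC with one synthetic guide, […] transcribed, DNA-blocked target RNA library and, in some cases, 500 nM GTSF1 partner protein. Sequencing of uncleaved targets followed, with normalisation to depth and to weakly complementary targets. Three trials were pooled, k3 was capped at 0.0001 min^-1, and the pre-steady-state cleavage rate was taken from a burst-and-steady-state fit.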
Take UCCUGGAACAGGAAGCAUAGUAUUUUCAAA: the “pre-steady-state target cleavage rate” value came to 0.00836 ± 0.0043.
UCCUGGAACAGCUUGCAUAGCUAUUUAGUUA: the “pre-steady-state target cleavage rate” value turned out to be 0.00904 ± 0.0044.
The same measure, in the same setting: the result for UCCUGGAUGACGAUGCAUAGUAUUUAGUAA reads 0.128 ± 0.016; that for UCCUCCUACAGCUACCAUAGUAUUUAGAAA, 0.0576 ± 0.019; that for UCCUGGAUGUGCUUGCAAACUAUUUAGUUA, 0.00852 ± 0.0038.
In the case of UCCUGGAUGUCGUUGCAUAGUAUGUAGUUA, the “pre-steady-state target cleavage rate” value stood at 0.015 ± 0.0074.
As to UCCUGGAUGUCCAUGCAUACUAUUUAGUUA, the “pre-steady-state target cleavage rate” value was found to be 0.0122 ± 0.0052.
Same read-out and setting: the result for UCCUGCUACAGCUUGCAAUGUAUUUAGUAA reads 0.124 ± 0.023.
On the same count and under the same terms, the result for UCCUGGAUCACCUUGCAUAGAAUUUAGUUA reads 0.017 ± 0.0097; that for UCCUGGAUGUCCUUGCAUAGUUUUUUGUUA, 0.00821 ± 0.0052; that for UCCUCGUACAGCUUGCAUAGUAUUUACUUA, 0.0971 ± 0.015.
Still for that read-out and setting: the result for UCCUGGAUGUCCUUGCAUUGUAUUUAGUAA reads 0.0421 ± 0.015; that for UCCUGCUACAGCUUGCAUAGAAUUUACUUA, 0.107 ± 0.031; that for UCCUGGAUGUGCUUGCAUAGUAAUUACUUA, 0.00537 ± 0.0033.
In the case of UCCUGGAUGUCGAACCAUAGUAUUCAGUUA, the “pre-steady-state target cleavage rate” value is < 0.0001.
The same measure, in the same setting: the same measure for UCCUGGAUGUCGUUGCUUAGUAAUUAGUUA: 0.0131 ± 0.0058.
The same measure, in the same setting: the result for UCCUGGAUCAGCUUGCAUACUAUUUUGUUA reads 0.0178 ± 0.0061.
On the same count and under the same terms, the same measure for UCCUGGAUGUGCUUGCAUAGUAAUUUGUUA: 0.0141 ± 0.0071.
In the case of UCCUGGAUGUCGUUGCAUAGUAUUUAGGUUA, the “pre-steady-state target cleavage rate” value was found to be 0.152 ± 0.033.
Turning to UCCUGGUACAGGUUGCAUAGUAUUUAGAAA, the “pre-steady-state target cleavage rate” value was found to be 0.043 ± 0.013.
Still for that read-out and setting: the same measure for UCCUGCUACAGCUUGCAUACAUUUUAGUUA: 0.0121 ± 0.0061; for UCCUGGAACAGCAUGCAUAGUAUUUACAAA: 0.182 ± 0.035.
Turning to UCCUGGAUCUCGUUGCAUAGUAUUUUCAAA, the “pre-steady-state target cleavage rate” value amounted to 0.0482 ± 0.013.
For the sequence UCCUGGAUGACCUUGCAUAGAAUUUAGUUA, the “pre-steady-state target cleavage rate” value worked out at 0.023 ± 0.012.
The same measure, in the same setting: the result for UCCUGGAUGUGCUUGCAUUGUAUUUAGAUA reads 0.0503 ± 0.009.
For UCCUCCUACAGCAAGCAUAGUAUUUACAAA, the “pre-steady-state target cleavage rate” value stood at 0.172 ± 0.032.
On to UCCUGGAACAGCUUGCAAAGUAUUUACUUA, for which the “pre-steady-state target cleavage rate” value was found to be 0.122 ± 0.027.
On to UCCUGGAUCAGCUUGCAUACUAUUUACAAA, for which the “pre-steady-state target cleavage rate” value is 0.0104 ± 0.0042.
On the same count and under the same terms, the result for UCCUGGAUGUCCUUGCCAUAGUAUUUAGUUA reads 0.00783 ± 0.0048.
Still for that read-out and setting: the result for UCCUGGAUGUCGAUGCAUAGUUAUUUAGUUA reads 0.00685 ± 0.0037.
Regarding UCCUGGAUGUCCUUGCAUACUAAUUAGUUA, the “pre-steady-state target cleavage rate” value was 0.00561 ± 0.0042.
The same measure, in the same setting: the same measure for UCCUGGAUGUGCUUGCAUUCUAUUUAGUUA: 0.0101 ± 0.004; for UCCUGGAUCAGCUUGCAUAGUAUUUUGUAA: 0.0574 ± 0.016; for UCCUGGAUCAGGAUGCAUAGUAUUUACAAA: 0.0127 ± 0.0048.
Still for that read-out and setting: the same measure for UCCUGGAUGAGCUUGCAUAGUAUUAUGUUA: 0.172 ± 0.036.

Still in this experiment, the particulars now being: auxiliary factor: none (no GTSF1).
Take UCCUGGAUGUCGAACGUAUGUAUUUAGUA: the “pre-steady-state target cleavage rate” value was < 0.0001.
On the same count and under the same terms, the result for UCCUGGAUGUCGAACCAAAGUAUUUAGUAA reads < 0.0001; that for UCCUGGAUGUCGAUCCAUAGUAUUUAGAUA, < 0.0001; that for UCCUGGAUGUCGAACGCUAGUAUUUAGUUA, < 0.0001.
On the same count and under the same terms, the same measure for UCCUGGAUGUCGUUGCAUAGAUUUUAGUUA: 0.00439 ± 0.0019.
